Mito fusion act: blocks mitochondrial division or promotes mitochondrial fusion; S. cerevisiae fusion-defective mutant growth rescue, CellTiterGlo 48 h; Potency, µM (doses to about 46.1 µM), for the others: at the top dose growth rescue (activation), hits mostly activators; actives 0.23% (n = 320,000); AID 485298; also: % of control where 0% means no effect; nearly all actives have a fitted effect of over 45% in size
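Compounds are tested for their ability to restore growth of mitochondrial fusion-defective yeast strains at non-permissive 37C in YPEG medium over 48 hours. Viability is quantified by luciferase luminescence.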
aSyn rescue: rescues yeast growth from alpha-synuclein toxicity; Potency, µM (titrated, usually from 46.1 µM), for the others: at the top dose growth rescue (activation), most hits filed as activators; AID 652106; actives 0.14% (n = 370,000); Yeast expressing alpha-synuclein, growth rescue, BacTiter-Glo, 24 h; also: % of control where 0% means no effect; nearly all actives have a fitted effect of over 65% in size
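Screening used galactose-induced yeast with toxic alpha-synuclein levels, exposed to compound for 24 hr at 30 deg C. Cell growth, read with BacTiter-Glo luminescence, gave the measured signal.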
Abeta rescue: A-beta toxicity reversal in yeast | yeast expressing A-beta42, growth rescue, OD600, 48 h; response scale: 0% DMSO, 100% iron-clioquinol control | Potency, µM (highest dose often 46.1 µM), usual class: activators | actives 0.063% (n = 410,000) | AID 1347071; also: nearly all actives have a fitted effect of over 55% in size
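Yeast A-beta toxicity model in growth medium with pinned compounds, 48 h at 30 C; growth read as absorbance at 600 nm. Normalized to FeCl3/clioquinol equimolar mix (positive) and DMSO (negative).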
TDP-43 yeast inh: TDP-43 toxicity inhibition in yeast. TDP-43 expressing yeast growth rescue, BacTiter-Glo, 24 h. Potency, µM (doses to about 46.1 µM), for inactives: at the highest dose growth rescue (activation), usual class: activators. actives 1.8% (n = 410,000); also: % of control where 0% means no effect; nearly all actives have a fitted effect of over 50% in size
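Growth rescue of TDP-43-toxic yeast measured as ATP luminescence (BacTiter-Glo). Cells grown to mid-log in raffinose, induced in galactose at OD600=0.02, exposed to compound 24 hr at 30 deg C.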
FUS yeast rescue: suppressors of FUS proteinopathy in yeast. S. cerevisiae FUS-expressing, growth rescue, OD600, 24 h. Potency, µM (highest dose often 76.6 µM), most hits filed as activators. actives 0.24% (n = 390,000). AID 1347120;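 also: plate controls were DMSO vehicle for no effect and reference control for full effect; nearly all actives have a fitted effect of over 55% in size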
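Compound concentration series was pinned onto galactose-induced FUS-expressing yeast seeded at OD 0.005. Plates sat 24hr at 30C; absorbance at 600 nm gave growth. DMSO served as background control.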
An asterisk follows results filed as active; ! = a repeat was not active. Rows were chosen to be rich in hits. Some 2.2% of all compounds tested hit in one or more screens of this group. Calls follow the shape of the dose curve; as a rule, active = well fitted curve in the direction sought with a large enough effect; inconclusive = small, poorly fitted or top-dose-only effect, or another doubt; inactive = no such curve, though single readings can be large; an effect the other way counts as inactive or inconclusive. Potency is read from the fitted curve at half-maximal effect.

Screening Cc1cc(OCc2cc(C(=O)N(C)C(C)c3ccccn3)no2)cc(C)c1Cl (stereo not drawn) returned Mito fusion act 10%, aSyn rescue 2%, Abeta rescue inconclusive, TDP-43 yeast inh 22µM* and FUS yeast rescue inconclusive.
For O=C(/C=C/c1cn(-c2ccccc2)nc1-c1cccc(Cl)c1)N1CCN(c2ccccn2)CC1 the results were Mito fusion act -1%, aSyn rescue -10%, Abeta rescue inactive, TDP-43 yeast inh 14µM* and FUS yeast rescue inconclusive.
`CCOc1ccc(CNC(=O)c2ccc3c(Cl)c4c(nc3c2)CCCC4)cc1` gave Abeta rescue inactive, TDP-43 yeast inh 11µM* and FUS yeast rescue inactive.
Screening O=C(OCc1ccccc1F)c1cc([N+](=O)[O-])ccc1N1CCOCC1 returned Mito fusion act 7%, aSyn rescue 5%, Abeta rescue inactive and TDP-43 yeast inh 35µM*.
Cc1cncn1CCc1nc2c3ccccc3nc(SCC(=O)Nc3ccccc3F)n2n1 was read as Abeta rescue inactive, TDP-43 yeast inh 2% and FUS yeast rescue inactive.
`O=C(N/N=C/c1ccccn1)c1[nH]c2ccc([N+](=O)[O-])cc2c1-c1ccccc1` gave Mito fusion act 3%, aSyn rescue inconclusive, Abeta rescue inactive, TDP-43 yeast inh 27% and FUS yeast rescue 32µM*.
Screening O=C(Oc1ccc(C(=S)N2CCOCC2)cc1Cl)c1ccccc1F returned Mito fusion act 1%, aSyn rescue -21%, Abeta rescue inactive, TDP-43 yeast inh 12% and FUS yeast rescue inactive.
`COc1ccc(-c2cc(-c3ccccc3)nc(-c3ccc4c(c3)NC(=O)CO4)c2)cc1` gave Mito fusion act 5%, Abeta rescue inactive, TDP-43 yeast inh 13µM* and FUS yeast rescue inactive.
Screening CCOc1ccc(NC(=O)Cn2c(=O)nc(-c3ccccc3)c3ccccc32)cc1 returned Abeta rescue inactive, TDP-43 yeast inh 22% and FUS yeast rescue inactive.
COc1ccc(C2CC2/C(C)=N/OC(=O)C2CC2)cc1 (stereo not drawn) was read as Mito fusion act 29%, aSyn rescue -20%, Abeta rescue inactive, TDP-43 yeast inh 14µM* and FUS yeast rescue inactive.
`CCCOc1ccc(C(=O)N2CCCc3ccccc32)cc1` gave Mito fusion act -1%, Abeta rescue inactive, TDP-43 yeast inh 11µM* and FUS yeast rescue inactive.
Screening CCOC(=O)N1CCN(C(=O)C[C@H]2C[C@@]3(C(=O)OC)C(=C[C@H](COCc4ccccc4)O[C@@H]3C)N(Cc3cccc4ccccc34)C2=O)CC1 returned FUS yeast rescue 22µM*.
Screening Cc1ccc(-n2c(SCC(=O)c3ccc(Br)cc3)nnc2-c2ccncc2)cc1 returned FUS yeast rescue inactive.
O=C(NCCc1ccccc1)OCc1cn(-c2ccc(Cl)cc2)nn1 was read as FUS yeast rescue inactive.
CCC(Sc1nc2ccncc2[nH]1)C(=O)Nc1ccc(F)cc1 (stereo not drawn) was read as Abeta rescue inactive, TDP-43 yeast inh 17% and FUS yeast rescue inactive.
O=S1(=O)CC2c3ccccc3CN2CN1CCc1ccccc1 (stereo not drawn) was read as FUS yeast rescue inactive.
For CC1=CC2=NC(=O)/C(=C\c3cccn3CCOc3cccc(C)c3)C(=N)N2O1 the results were Mito fusion act inconclusive, aSyn rescue inconclusive, Abeta rescue inactive, TDP-43 yeast inh inconclusive and FUS yeast rescue inactive.
For O=C(NNC(=S)Nc1cccc(C(F)(F)F)c1)c1ccccc1Cl the results were Mito fusion act 8%, aSyn rescue -2%, Abeta rescue inconclusive, TDP-43 yeast inh 2% and FUS yeast rescue inactive.
Screening CCCNC(=O)c1cc2c3ccccc3n(C)c2s1 returned Mito fusion act inconclusive, aSyn rescue 0%, Abeta rescue inactive, TDP-43 yeast inh 14µM* and FUS yeast rescue inactive.
CCOc1ccc(CNC(=O)c2cccc(NC(=O)N3CCSc4ncccc43)c2)cc1 was read as Abeta rescue inactive, TDP-43 yeast inh 0% and FUS yeast rescue inactive.
`COc1ccc(/C=C/c2nc3ccccc3c(=O)n2-c2cccc(C(F)(F)F)c2)cc1` gave Abeta rescue inactive, TDP-43 yeast inh 0% and FUS yeast rescue inactive.
For O=C(OCCCOc1ccc(F)cc1)c1ccc(O)cc1O the results were Mito fusion act 2%, aSyn rescue -11%, Abeta rescue inactive, TDP-43 yeast inh 13µM* and FUS yeast rescue inactive.
`Cn1c(=O)c2nc(-c3ccccc3)oc2c2ccccc21` gave Mito fusion act 12%, aSyn rescue inconclusive, Abeta rescue inactive, TDP-43 yeast inh 10µM* and FUS yeast rescue inactive.
For Cc1ccc(NC(=O)CN2C(=O)C(c3ccccc3)=NC2(C)C)cc1C the results were Abeta rescue inactive, TDP-43 yeast inh 0% and FUS yeast rescue inactive.
Screening C[C@H]1[C@@H](NC(=O)c2cccc(C(F)(F)F)c2)CC[C@@]23CCCN2C(=O)CCC[C@@H]13 returned FUS yeast rescue inactive.
Cc1ccc(C(=O)Oc2cccc(NC(=O)c3ccccc3)c2)cc1C was read as Mito fusion act 10µM*, aSyn rescue 0%, Abeta rescue inconclusive and TDP-43 yeast inh 12%.
Cc1nc(SCC(=O)NCc2ccc3c(c2)OCO3)c(C#N)c2c1CCCC2 was read as Mito fusion act 25%, aSyn rescue 18µM*, Abeta rescue inactive, TDP-43 yeast inh inconclusive and FUS yeast rescue inactive.
Screening Cc1ccc(S(=O)(=O)N2CCN(C(=O)COC(=O)c3ccccc3OC(F)F)CC2)c(C)c1 returned aSyn rescue 2%, Abeta rescue inactive, TDP-43 yeast inh 0% and FUS yeast rescue inactive.
`COc1ccccc1C(=O)OCn1nnc2ccccc2c1=O` gave Mito fusion act 9%, aSyn rescue 2%, Abeta rescue inactive, TDP-43 yeast inh 22% and FUS yeast rescue inactive.
`CC(C)(C)c1ccc(C(=O)N2CCC2(C)C(=O)Nc2cccc3ccccc23)cc1` (stereo not drawn) gave aSyn rescue 12%, Abeta rescue inactive, TDP-43 yeast inh 1% and FUS yeast rescue inconclusive.
